In the library only some 3.1% were active in any assay of this set; here they are far more common.
HSP90 inh: HSP90 refolding inhibition in rabbit reticulocyte lysate. inhibition, % at 5.6 µM. AID 1789. 0.91% of 290,000 active. luciferase refolding luminescence, 3 h;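 active means inhibition above the screen-wide mean plus 3 SD, computed separately per campaign, cut at about 16% in these data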;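 further: 0% = DMSO wells and 100% = 60 µM geldanamycin wells; inhibitors lower the luminescence because luciferase stays unfolded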
ARNT TACC3 PPI: ARNT/TACC3 interaction disruption; inhibition, % at 9.99 µM; Q9Y6A5; AID 623870; AlphaScreen His-ARNT PAS-B/GST-TACC3 binding, luminescence; TACC3 fragment carries E629A point mutation; 0.66% of 390,000 active;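 active means mean inhibition of replicates at least 50% and at least half of replicates each reaching 50%; inconclusive means half or more replicates reach 50% but mean below 50%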;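 further: 0% = complete ARNT plus TACC3 wells and 100% = ARNT alone without TACC3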
HIF act: HIF pathway transcriptional activation. U2OS HRE-luciferase reporter, luminescence; normalized: DMSO 0%, desferrioxamine 100%. activation, % at 7.5 µM (by protocol). 0.32% of 300,000 active. AID 1910;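 active means mean activation of at least 10% of the iron chelator positive control signal, with at least half of replicates also reaching 10%; inconclusive means mean and replicate majority disagree about reaching 10%; inactive means mean and most replicates under 10%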
HSF1 inhib: HSF1 inhibition | 0.77% of 300,000 active | activity change, negative = inhibition, % at 7.5 µM (by protocol) | AID 2098 | NIH3T3-HGL HSE-luciferase, MG132-induced, luminescence 8 h; stronger effect = lower value;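 active means more than half of replicate wells show activity change below -50%, luminescence cut by over half; inconclusive means some wells, but at most half, below -50%; inactive means no replicate well below -50%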;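 further: luciferase reports HSF-1 transcriptional activity via heat shock element; 0% = median of DMSO wells and -100% = zero luminescence signal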
HSF-1 act: increases HSF-1 driven luciferase reporter signal. NIH3T3-HGL HSF-1 luciferase reporter, MG132, 8 h; 100% = twice DMSO control signal. activation, % at 9 µM. 1.7% of 300,000 active;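 active means mean replicate activation of at least 50% with a set share of replicates each reaching 50%; inconclusive means only one of those two conditions met; inactive means mean below 50% and too few replicates reaching it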;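 further: 0% = median of the neutral control wells and 100% = twice that signal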
Numbers without * were called inactive.

COc1ccc(-c2nc3scc(-c4ccccc4)n3n2)cc1 was read as HSP90 inh -2, ARNT TACC3 PPI 3, HIF act 4, HSF1 inhib 62 and HSF-1 act 121*.
Screening COC(=O)C[C@@H]1CC[C@@H]2[C@H](COC[C@@H](O)CN2S(=O)(=O)c2ccc(F)cc2)O1 returned ARNT TACC3 PPI 15.
CC(=O)Nc1ccc2c(c1)CCCC2=O was read as HSP90 inh 2, ARNT TACC3 PPI -3, HIF act 9.6*, HSF1 inhib 3 and HSF-1 act 9.
`COc1ccc(-c2nnc(NC(=O)C3=COCCO3)o2)cc1` gave HSP90 inh 8, ARNT TACC3 PPI 46*, HIF act 0, HSF1 inhib -6 and HSF-1 act -4.
Screening Cc1ccc(C(C[N+](=O)[O-])c2c(C)[nH]n(-c3ccccc3)c2=O)cc1 (stereo not given) returned HSP90 inh 2, ARNT TACC3 PPI 51*, HIF act 6, HSF1 inhib -19 and HSF-1 act -23.
Screening Cc1noc(C)c1NC(=O)N(C)C[C@H]1Oc2ccc(NC(=O)Cc3ccccc3)cc2CC(=O)N([C@H](C)CO)C[C@@H]1C returned ARNT TACC3 PPI -8.
`Cc1ccc(C(=O)Cc2cc3ccccc3oc2=O)c(C)c1` gave HSP90 inh 7, ARNT TACC3 PPI 0, HIF act 3, HSF1 inhib 59 and HSF-1 act 85*.
Cc1cc(C)n(Cc2ccc(NC(=O)c3nn(C)cc3[N+](=O)[O-])cc2)n1 was read as HSP90 inh 1, ARNT TACC3 PPI -1, HIF act -1, HSF1 inhib 69 and HSF-1 act 131*.
O=S(=O)(N1CCCCC1)N1CCN(c2ccc(F)cc2)CC1 was read as HSP90 inh -2, ARNT TACC3 PPI -1, HIF act 0, HSF1 inhib -71* and HSF-1 act -77.
COCCn1c(SCC(=O)Nc2ccc3c(c2)OCCO3)nc2c(c1=O)SC(C)C2 (stereo not given) was read as HSP90 inh -4.
Screening CN(C)C(=O)c1cccc(-c2ccc3c(c2)[C@@H]2[C@@H](CCN2C(=O)C2CCCCC2)[C@H](CO)N3)c1 returned ARNT TACC3 PPI 29.
`CN1CCN(C(=O)CN2C(=O)COc3ccc(S(=O)(=O)N4CCOCC4)cc32)CC1` gave HSP90 inh 8, ARNT TACC3 PPI 1, HIF act 0, HSF1 inhib -6 and HSF-1 act -12.
Screening Cc1cc([N+](=O)[O-])nn1Cc1ccc(C(=O)N/N=C/c2ccc(F)cc2)cc1 returned HSP90 inh -2, ARNT TACC3 PPI -2, HIF act 0, HSF1 inhib -6 and HSF-1 act -19.
`COc1cccc(CNc2nc3ccccc3n2C(C)C)c1O` gave HSP90 inh -2, ARNT TACC3 PPI 4, HIF act 0, HSF1 inhib 153 and HSF-1 act 182*.
`Cc1ccc(S(=O)(=O)Nc2cccnc2)c(C)c1C` gave HSP90 inh 2, ARNT TACC3 PPI 3, HIF act -7, HSF1 inhib -83* and HSF-1 act -87.
Screening O=C(CCl)N1N=C(c2cccs2)CC1c1ccco1 (stereo not given) returned HSP90 inh 2, ARNT TACC3 PPI 6, HIF act 0, HSF1 inhib -94* and HSF-1 act -95.
For CO[C@@H]1CN(C)C(=O)c2cc(NC(=O)CC(F)(F)F)ccc2OC[C@@H](C)N(S(=O)(=O)c2cn(C)cn2)C[C@H]1C the results were ARNT TACC3 PPI 2.
Screening Cc1cccc(OCc2nnc(SCC(=O)N(C(C)C)C(C)C)n2Cc2ccco2)c1C returned HSP90 inh 0, ARNT TACC3 PPI 8, HIF act 0, HSF1 inhib 37 and HSF-1 act 60*.
For Cc1ccc2cccc(NS(=O)(=O)c3ccccc3)c2n1 the results were HSP90 inh 0, HIF act 3, HSF1 inhib 137 and HSF-1 act 140*.
S=c1c2c(nc3nc[nH]n13)CCC2 was read as HSP90 inh 3, ARNT TACC3 PPI 35*, HIF act -1, HSF1 inhib -6 and HSF-1 act -4.
CCC(=O)Nc1ccc2c(c1)OC[C@@H](C)N(C(=O)Cc1ccccn1)C[C@@H](C)[C@@H](OC)CN(C)C2=O was read as ARNT TACC3 PPI -2.
`CC(C)C#Cc1cnc2c(c1)C(=O)N([C@H](C)CO)C[C@H](C)[C@@H](CN(C)C(=O)Nc1cccc(F)c1)O2` gave ARNT TACC3 PPI 4.
For O=C(O)c1cccc(-n2cccc2/C=C2/NC(=O)N(c3ccc(Cl)cc3)C2=O)c1 the results were HSP90 inh -5 and ARNT TACC3 PPI 13.
Cc1ccc(C(=O)Nc2ccccc2C(=O)N2CCCCCC2)cc1 was read as HSP90 inh -2, ARNT TACC3 PPI 3, HIF act 0, HSF1 inhib 10 and HSF-1 act 4.
For C[C@H](CO)N1C[C@H](C)[C@@H](CN(C)C(=O)c2ccncc2)Oc2cc(-c3cccc(C#N)c3)ccc2S1(=O)=O the results were ARNT TACC3 PPI -6.
`CO[C@H]1CN(C)C(=O)c2ccc(NC(=O)C3CC3)cc2OC[C@@H](C)N(C)C[C@@H]1C` gave ARNT TACC3 PPI 34.
CCOc1ccc(C(=O)Cc2cc3cccc(OC)c3oc2=O)cc1 was read as HSP90 inh -1, ARNT TACC3 PPI 2, HIF act 0, HSF1 inhib 3 and HSF-1 act 15.
For COc1ccc(NC(=O)N(C)C[C@@H]2Oc3ccc(NC(=O)Cc4cn(C)c5ccccc45)cc3C(=O)N([C@@H](C)CO)C[C@H]2C)cc1 the results were ARNT TACC3 PPI 4.
COc1ccc(NC(=O)C2Cc3ccccc3C(=O)O2)cc1 (stereo not given) was read as ARNT TACC3 PPI -4, HIF act 1, HSF1 inhib -71* and HSF-1 act -76.
COC(=O)Cc1ccc(NC(=O)c2ccc(C)c(C)c2)cc1 was read as HSP90 inh -4, ARNT TACC3 PPI -2, HIF act 1, HSF1 inhib 39 and HSF-1 act 71*.
For Oc1ccc(Cl)cc1-c1cc(-c2ccccc2Cl)[nH]n1 the results were HSP90 inh 1, ARNT TACC3 PPI 1, HIF act 1, HSF1 inhib 10 and HSF-1 act 20.
For COc1cccc(-c2ccc3c(c2)O[C@@H](CN(C)C(=O)C2CC2)[C@@H](C)CN([C@H](C)CO)S3(=O)=O)c1 the results were ARNT TACC3 PPI -5.
CC(=O)Nc1ccc(/C=C2\Sc3ccccc3C2=O)cc1 was read as HSP90 inh -1, ARNT TACC3 PPI -6, HIF act 0, HSF1 inhib 10 and HSF-1 act 23.
`COc1ccc(C(=O)NC(=S)NCc2cccnc2)cc1Br` gave HSP90 inh -1, ARNT TACC3 PPI -7, HIF act 0, HSF1 inhib 6 and HSF-1 act 9.
Screening COc1ccc(CCNCc2ccccc2N2CCCC2)cc1 returned HSP90 inh 4, ARNT TACC3 PPI 6, HIF act -1, HSF1 inhib -2 and HSF-1 act -7.

Screens as filed in PubChem.
